Shown are actives, neighbours in structure and some others; about 2.5% of the full set was active somewhere.
POLH inh: inhibitors of human DNA polymerase eta. Potency, µM (highest dose often 114 µM), inactives show at the top dose activity change, negative = inhibition, usual class: inhibitors. recombinant Pol eta, fluorescent DNA replication assay. AID 588591. actives 1.2% (n = 390,000); note: potency is the fitted concentration of half-maximal effect; % is set by controls: 0 for no effect and ±100 for the full control effect
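Pol eta at 10 nM preincubated with compounds 15 min at room temperature; reaction started with fluorescent substrate (50 nM final) and read kinetically at 0 and 10 min.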
WRN helicase inh: WRN helicase (human) inhibition; Potency, µM (top dose mostly 114 µM), for the others: at the highest dose activity change, negative = inhibition, most hits filed as inhibitors; actives 0.46% (n = 360,000); WRN helicase unwinding, fluorescent forked duplex, kinetic; AID 651768; note: potency is the fitted concentration of half-maximal effect; % is set by controls: 0 for no effect and ±100 for the full control effect; nearly all actives have a fitted effect of over 55% in size
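Kinetic fluorescence helicase assay: unwinding of a quenched forked DNA duplex (100 nM final) with 2 mM ATP final raises red fluorescence (525/598 nm). Compounds sat 15 min at room temperature with 20 nM WRN beforehand.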
Pol beta inh-1: DNA polymerase beta (human) inhibition | P06746 | Potency, µM (series often up to 114 µM), without a hit: at the top dose activity change, negative = inhibition, most hits filed as inhibitors | actives 1.3% (n = 340,000) | Pol beta primer extension/strand displacement, fluorescence kinetic; note: potency is the fitted concentration of half-maximal effect; % is set by controls: 0 for no effect and ±100 for the full control effect
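Human Pol beta at 10 nM; strand-displacement substrate 50 nM final. Compound exposure 15 min at room temperature before start, reaction 10 min at room temperature.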
L3MBTL1 inh: inhibitors of human L3MBTL1 | Q9Y468 | AlphaScreen L3MBTL1–H3K9me1 peptide binding | Potency, µM (doses to about 57.1 µM), for inactives: at the highest dose activity, negative = inhibition, actives largely listed as inhibitors | actives 0.66% (n = 230,000); note: potency is the fitted concentration of half-maximal effect; % is set by controls: 0 for no effect and ±100 for the full control effect; nearly all actives have a fitted effect of over 60% in size
Target sequence (Q9Y468 whole entry, looked up): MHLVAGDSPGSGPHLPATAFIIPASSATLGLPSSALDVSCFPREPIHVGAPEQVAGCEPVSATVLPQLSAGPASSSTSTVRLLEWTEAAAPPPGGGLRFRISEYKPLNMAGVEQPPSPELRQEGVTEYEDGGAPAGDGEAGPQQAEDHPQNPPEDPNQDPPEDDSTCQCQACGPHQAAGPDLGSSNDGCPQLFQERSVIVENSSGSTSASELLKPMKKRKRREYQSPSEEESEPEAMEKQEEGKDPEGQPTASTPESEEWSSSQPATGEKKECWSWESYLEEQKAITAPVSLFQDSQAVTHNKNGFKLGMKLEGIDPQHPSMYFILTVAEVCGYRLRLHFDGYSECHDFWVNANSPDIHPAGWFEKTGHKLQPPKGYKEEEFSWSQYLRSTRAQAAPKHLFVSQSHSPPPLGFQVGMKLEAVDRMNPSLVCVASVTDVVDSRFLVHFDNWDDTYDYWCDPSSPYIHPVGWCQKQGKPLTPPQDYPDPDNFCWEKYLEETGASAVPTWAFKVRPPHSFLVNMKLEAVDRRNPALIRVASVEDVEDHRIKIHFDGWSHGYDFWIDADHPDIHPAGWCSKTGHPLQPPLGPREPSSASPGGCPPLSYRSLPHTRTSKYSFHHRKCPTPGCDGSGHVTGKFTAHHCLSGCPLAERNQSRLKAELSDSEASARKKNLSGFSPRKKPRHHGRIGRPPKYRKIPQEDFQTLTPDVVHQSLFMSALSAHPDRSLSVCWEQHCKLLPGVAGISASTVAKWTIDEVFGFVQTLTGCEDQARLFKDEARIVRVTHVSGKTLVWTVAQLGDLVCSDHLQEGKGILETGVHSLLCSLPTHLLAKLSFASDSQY
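Read-out is AlphaScreen signal from streptavidin donor and nickel chelate acceptor beads (10 ug/mL final each) bridging L3MBTL1 (50 nM) and biotinylated K9-monomethylated H3(1-15) peptide (75 nM), after 30 min compound exposure at room temperature.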
Pol iota inh: DNA polymerase iota (human) inhibition; actives 1% (n = 390,000); AID 588590; Pol iota fluorescent replication assay, 10 min; Potency, µM (top dose mostly 115 µM), without a hit: at the highest dose activity, negative = inhibition, hits mostly inhibitors; note: potency is the fitted concentration of half-maximal effect
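Pol iota at 10 nM preincubated 15 min with compounds at room temperature; reaction started with fluorescent substrate, 50 nM final. Fluorescence read kinetically at 0 and 10 min; buffer-only wells as negative control.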
POLK inh: blocks human DNA polymerase kappa activity. actives 0.53% (n = 400,000). purified Pol kappa, fluorescent DNA synthesis assay, 10 min. Potency, µM (series often up to 107 µM), for inactives: at the top dose activity, negative = inhibition, most hits filed as inhibitors. Q9UBT6. AID 588579; note: potency is the fitted concentration of half-maximal effect; % is set by controls: 0 for no effect and ±100 for the full control effect
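Readout: fluorescence, taken kinetically at 0 and 10 min. Conditions: 10 nM Pol kappa, 15 min RT compound preincubation, 50 nM substrate final. Controls: enzyme-free buffer wells.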
Pol beta inh-2: Validate hits inhibiting human DNA polymerase beta; shares compounds with Pol beta inh-1; Potency, µM, hits mostly inhibitors; actives 87% (n = 250); Pol beta primer extension/strand displacement, fluorescence kinetic; calls by dose curve; note: potency is the fitted concentration of half-maximal effect
Klenow counter: Klenow polymerase inhibition, pol beta selectivity check | Klenow exo- polymerase counter-screen, fluorescent DNA substrate | shares compounds with Pol beta inh-1 | activity change, negative = inhibition, % at 57.1 µM | 250 tested, under 10 active
HIV RT counter: counter-screen for DNA polymerase beta inhibitors: HIV-1 RT inhibition | activity % (negative = inhibition, positive = activation), % at 57.1 µM | 250 tested, under 10 active | HIV-1 RT polymerase activity, counter-screen | shares compounds with Pol beta inh-1
POLB valid: validation of human DNA polymerase beta inhibitors. actives 91% (n = 110). inhibition, % at 10 µM. shares compounds with Pol beta inh-1. AID 540325. radiolabeled primer extension gel assay, phosphorimager;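 active = inhibition at 10 µM of 30% or more; inconclusive = no clear call, values can overlap the other calls; inactive = inhibition at 10 µM under 30%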
An asterisk follows results filed as active; ? = inconclusive; . = not tested or not shown; [ ] = dose if it differs, or a comment. Unless noted, calls come from the whole dose curve; as a rule, active = well fitted curve in the direction sought with a large enough effect; inconclusive = small, poorly fitted or top-dose-only effect, or another doubt; inactive = no such curve, though single readings can be large; an effect the other way counts as inactive or inconclusive.

SMILES	POLH inh	WRN helicase inh	Pol beta inh-1	L3MBTL1 inh	Pol iota inh	POLK inh	Pol beta inh-2	Klenow counter	HIV RT counter	POLB valid
CCCC(=O)Nc1ccccc1OCc1cc(=O)n2cc(C)ccc2n1	-18%	.	33%	.	-8%	-2%[60.1 µM]	.	.	.	.
Cc1cccc(Nc2nn3c(=O)c4ccccc4nc3s2)c1	?	-24%	10µM*	-1%	?	?	4*	-7	27	.
CC(N=C1NS(=O)(=O)c2ccccc21)C(=O)Nc1ccc(F)cc1Cl (stereo not given)	-13%	-1%	.	8%	2%	0%	.	.	.	.
CCNc1cc2n(c(=O)n1)CCc1cc(OC)c(OC)cc1-2	-1%	-13%	40%	3%	9%	-12%[60.1 µM]	.	.	.	.
Cc1ccc(C(=O)NN2CC(O)=C(c3nc(-c4cccc([N+](=O)[O-])c4)cs3)C2=N)cc1	-9%	-2%[57.1 µM]	5µM*	-18%[11.4 µM]	?	-10%	?	-28	27	.
Nc1nc(Cl)nc2ncn(Cc3ccccc3)c12	2%	-12%	14%	4%	167%	-4%	.	.	.	.
CCOc1ccccc1Oc1coc2cc(O)ccc2c1=O	-16%	-4%	42%	6%	10%	2%	.	.	.	.
CCN(CC)C(=O)CN(c1ccc2c(c1)OCO2)S(C)(=O)=O	14%	-5%	89µM*	.	?	-1%	.	.	.	.
Cc1cccc(Nc2nnc(SCc3cn4ccsc4n3)s2)c1	-10%	-23%	-22%	-7%	5%	-18%	.	.	.	.
CC1CCN(S(=O)(=O)c2ccc(NC(=O)Cn3nnc(-c4ccccc4F)n3)cc2)CC1	?	-26%	16µM*	1%	50µM*	?	35*	-22	27	.
O=C(Cc1cccs1)N1CCN(c2ccc([N+](=O)[O-])cc2)CC1	79µM*	-14%	20µM*	.	?	?	?	-35	60	65*
CC(C)(C)c1nc2ccccc2c2nnc(SCC(=O)Nc3nc4ccccc4s3)n12	-16%	-22%[57.1 µM]	0.18µM*	3%	45µM*	-23%	?	2	32	85*
CCOC(=O)C1=C(C)N=c2s/c(=C/c3ccc(OCC(=O)O)cc3)c(=O)n2C1c1ccc(SC)cc1 (stereo not given)	.	.	4.5µM*	?	.	.	7.9*	4	0	.
COc1ccc(NC(=O)c2ccc(NCCN3C(=O)CCC3=O)c([N+](=O)[O-])c2)cc1	?	-4%[11.6 µM]	13µM*	-10%[11.4 µM]	-27%	?	?	-7	21	?
N#C/C(=C\c1ccc(OC(=O)c2ccc(Br)s2)cc1)c1nc2ccccc2[nH]1	5.6µM*	-23%[57.1 µM]	2µM*	2%	44%	-23%	8.9*	-8	13	.
O=C(Nc1ccc2c(c1)OCO2)C1CCN(C(=O)CSc2ncnc3ccccc23)CC1	79µM*	-7%[11.6 µM]	20µM*	?	?	-29%	35*	-7	40	85*
CC(/C=C1\SC(=S)N(NC(=O)c2ccc(C)cc2)C1=O)=C\c1ccccc1	4%	-15%	2%	-10%	-2%	-22%	.	.	.	.
Cc1cc(C)cc(NC(=O)CCC(=O)N2Cc3ccccc3Oc3ncccc32)c1	-21%	.	14%	.	10%	0%	.	.	.	.
CCOC(=O)Cc1csc(NC(=O)Cc2cccs2)n1	18µM*	-17%[57.1 µM]	14µM*	?	?	?	?	-5	15	.
CN(C)c1ccc(/C=C(/NC(=O)c2ccccc2)C(=O)NCCN2CCOCC2)cc1	-6%	-8%	-21%	.	25%	2%	.	.	.	.
O=C(Nc1sc2c(c1C(=O)NCc1ccco1)CCCC2)c1ccc2c(c1)OCO2	-11%	-15%	13µM*	?	?	-29%	?	-26	31	.
O=C(C(=Cc1ccccc1)CN1CCCCC1)c1ccccc1	?	-11%	.	.	-16%	-8%	.	.	.	.
CC1CCCCC1NC(=O)COC(=O)c1ccc2ncsc2c1 (stereo not given)	-8%	1%	.	-6%	?	-6%	.	.	.	.
CCSc1nnc(NC(=O)C2Cc3ccccc3CN2S(=O)(=O)CC)s1 (stereo not given)	56µM*	-18%[57.1 µM]	18µM*	-12%	?	-41%	28*	-4	10	100*
O=C(COC(=O)C1CCN(S(=O)(=O)c2cc([N+](=O)[O-])ccc2Cl)CC1)Nc1ncc(Cl)cc1Cl	8.9µM*	?	8.9µM*	-93%	?	79µM*	28*	-11	-23	86*
SMILES	POLH inh	WRN helicase inh	Pol beta inh-1	L3MBTL1 inh	Pol iota inh	POLK inh	Pol beta inh-2	Klenow counter	HIV RT counter	POLB valid
O=C(CSc1nc2scc(-c3ccco3)c2c(=O)n1-c1ccccc1)NCC1CCCO1 (stereo not given)	?	-23%	11µM*	?	40µM*	-41%	?	-33	25	70*
COc1ccc(CCn2c(O)cc3nn(-c4nc5ccccc5s4)c(=O)c-3c2C)cc1	50µM*	?	1.8µM*	?	?	22µM*	?	-32	36	97*
CCOC(=O)c1cc2c(=O)n3ccccc3nc2n(Cc2ccco2)c1=NC(=O)c1cccc(C)c1	-3%	.	-13%	.	?	-27%	.	.	.	.
Cc1ccc(C(=O)Nc2sc3c(c2C(=O)NCc2ccco2)CCC(C(C)(C)C)C3)cc1 (stereo not given)	-9%	.	-5%	.	-7%	8%	.	.	.	.
Cc1cc(C)n2c(SCC(=O)Nc3cccc(S(N)(=O)=O)c3)nnc2n1	-9%	0%	.	6%	107%	-15%	.	.	.	.
O=C(OCC(=O)N1CCN(C(=O)c2ccco2)CC1)c1cc(-c2ccco2)nc2ccccc12	32µM*	50µM*	3.2µM*	8.9µM*	8.9µM*	25µM*	3.5*	-24	?	.
Cc1ccc(S(=O)(=O)N2C[C@H]3[C@H]4C(=O)N(C5CCCCC5)C(=O)[C@H]4CC(=O)[C@H]3[C@@H]2c2ccccc2Cl)cc1	.	-2%	.	.	.	.	.	.	.	.

Screening results as filed in PubChem.
